Laboratory results as given in ChEMBL document CHEMBL1961873, “Compounds: GSK PKIS; Assays: Nanosyn kinase panel” (2012).

These compounds were tested against Cyclin-dependent kinase 1 (Homo sapiens) (UniProt P06493). Conditions: at 1 µM.
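Further: mean percent inhibition of the CDK1/cyclin B complex.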

Cyclin-dependent kinase 1 (Homo sapiens), sequence (P06493 whole entry, looked up): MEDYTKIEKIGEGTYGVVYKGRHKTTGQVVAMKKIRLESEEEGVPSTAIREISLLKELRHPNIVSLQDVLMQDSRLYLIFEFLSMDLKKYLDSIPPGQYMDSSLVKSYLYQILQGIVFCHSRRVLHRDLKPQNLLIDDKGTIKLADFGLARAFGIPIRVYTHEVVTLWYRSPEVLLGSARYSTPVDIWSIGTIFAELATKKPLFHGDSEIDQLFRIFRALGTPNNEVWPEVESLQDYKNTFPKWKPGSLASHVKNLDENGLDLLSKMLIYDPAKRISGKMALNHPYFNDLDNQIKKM

Point of comparison: `c1cc(-c2cnn3nc(N4CCOCC4)ccc23)nc(NC2CC2)n1`, inhibition 21.7%. Against it:
- CCCN(CCS(C)(=O)=O)Cc1ccc(-c2ccc3ncnc(Nc4ccc(OCc5cccc(F)c5)c(Cl)c4)c3c2)o1 — lower, 8.04%
- CCn1c(-c2nonc2N)nc2c(C#CC(C)(C)O)ncc(OC3CCNCC3)c21 — lower, 2.34%
- CCn1c(-c2nonc2N)nc2c(C#CC(C)(C)O)nc(OC[C@H](N)c3ccccc3)cc21 — lower, 0.95%
- CC(=O)Nc1cccc(C#Cc2cncnc2Nc2ccc(OCc3cccc(F)c3)c(Cl)c2)c1 — lower, 0.31%
- Cc1ccc(O)cc1Nc1ccnc2cc(-c3ccccn3)ccc12 — lower, 1.83%
- CCn1c(-c2nonc2N)nc2cnc(Oc3cccc(NC(=O)c4ccc(N(C)C)cc4)c3)cc21 — lower, 0.67%
- NC(=O)c1sc(-n2cnc3ccc(C(F)(F)F)cc32)cc1OCc1ccccc1Br — lower, 1.01%
- CCc1nn2ncccc2c1-c1ccnc(NC2CC2)n1 — lower, 6.8%
- N#Cc1c(NC(=O)CN2CCOCC2)sc2c1CCCC2 — lower, 4.23%
- CN(C)CCOc1ccc(-c2nc(-c3ccncc3)c(-c3ccc4c(c3)CC/C4=N\O)[nH]2)cc1 — lower, 5.87%
- CCOc1ccc2c(-c3ccnc(Nc4cccc(C(F)(F)F)c4)n3)cnn2n1 — lower, 6.63%
- COc1cccc(-c2c[nH]c3c(N/N=C/c4ccncc4)ncnc23)c1 — higher, 74.2%
- CNC(=O)c1cncc(/C=C/c2ccccc2Cl)c1 — lower, 3.2%
- c1ccc(-c2nc3n(c2-c2ccc4c(c2)OCO4)CCC3)nc1 — lower, 1.42%
- Fc1cccc(COc2ccc(Nc3ncnc4sc(-c5ccco5)cc34)cc2Cl)c1 — lower, 1.41%
- CC(C)(CO)CNC(=O)c1ccc2c(c1)/C(=N/Nc1ccc(S(N)(=O)=O)cc1)C(=O)N2 — higher, 74.8%
- COc1ccc(-c2cc(-c3c[nH]nc3-c3ccccn3)ccn2)cc1 — lower, 1.79%
- CC(=O)NCc1cccc(C#Cc2cncnc2Nc2ccc(OCc3cccc(F)c3)c(Cl)c2)c1 — lower, 2.88%
- COc1ccc(CNC(=O)c2ccc(-c3cc(-c4nnc(C)o4)ccc3C)cc2)cc1 — lower, 1.37%
- O=S(=O)(CCNCc1ccc(-c2ccc3ncnc(Nc4ccc(OCc5cccc(F)c5)c(Cl)c4)c3c2)o1)c1ccccc1 — lower, 1.65%
- Nc1nc(-c2cccc(Cl)c2)c(-c2ccc3ncccc3n2)s1 — lower, 2.18%
- CS(=O)(=O)CCNCc1ccc(-c2ccc3ncnc(Nc4ccc(OCc5ccccc5)c(C(F)(F)F)c4)c3c2)o1 — lower, 1.7%
- CCN(CC)S(=O)(=O)c1ccc(OC)c(Nc2ncc(-c3ccccc3)o2)c1 — lower, 5.32%
- CS(=O)(=O)CCNCc1coc(-c2ccc3ncnc(Nc4ccc(OCc5ccccc5)cc4)c3c2)c1 — lower, 1.71%
- CCN1CCC(CC(=O)Nc2n[nH]c3nnc(-c4cccc(F)c4F)cc23)CC1 — lower, 8.73%
- CN1CCC(n2cnc(-c3ccc(F)cc3)c2-c2ccnc(Nc3ccccc3)n2)CC1 — lower, 2.52%
- CCNC(=O)O[C@H]1CN[C@H](C#Cc2cc3ncnc(Nc4ccc(OCc5cccc(F)c5)c(Cl)c4)c3s2)C1 — lower, 2.13%
- Clc1ccc(-c2nn3ncccc3c2-c2ccnc(Nc3ccccc3)n2)cc1 — lower, 1.32%
- Cc1cccc2c1NC(=O)/C2=N\Nc1ccc(S(N)(=O)=O)cc1 — lower, 2.23%
- COc1cc(/C=N/Nc2ncnc3[nH]ncc23)ccc1O — lower, 15.8%
- COc1cccc(-n2ncc3c(N/N=C/c4ccc(F)cc4)ncnc32)c1 — higher, 35.5%
- COc1cc(N2CCN(C(C)C)CC2)ccc1Nc1nc(Nc2ccc(F)cc2C(N)=O)c2cc[nH]c2n1 — lower, 1.85%
